According to PubChem BioAssay (Tox21):
Inconclusive results are not listed. Active and inactive are the calls of the source. Unless noted, the call rests on the fitted dose curve; in most records, active means well fitted curve in the direction sought with a large enough effect in the repeat runs; inconclusive means weak or mixed curves; inactive means no such curve, though single readings can be large; an effect the other way counts as inactive or inconclusive.

What was measured:
[1] = qHTS assay to test for compound auto fluorescence at 535 nm (green) in HEK293 cells (AID 720680)
[2] = qHTS assay to test for compound auto fluorescence at 460 nm (blue) in HEK293 cell free culture (AID 720681)
How it was run: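 Test compounds were pinned into cell-free culture medium (DMEM with 10% FBS) and fluorescence was read directly at Ex/Em 405/460 nm. Signals were expressed as fluorescence equivalents of triamterene, with DMSO vehicle as control.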

[3] = qHTS assay to test for compound auto fluorescence at 535 nm (green) in HEK293 cell free culture (AID 720682)
How it was run: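 Compounds were pin-transferred into cell-free DMEM with 10% FBS, and green fluorescence was read at excitation 485 nm and emission 535 nm. Intensities were expressed as fluorescein-equivalent values.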

[4] = qHTS assay to test for compound auto fluorescence at 590 nm (red) in HEK293 cell free culture (AID 720683)
How it was run: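 Tox21 10K library compounds were pinned into cell-free DMEM with 10% FBS and fluorescence was read at excitation 540 nm. Activity is expressed as Rose Bengal sodium equivalency.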

[5] = qHTS assay to test for compound auto fluorescence at 590 nm (red) in HepG2 cell free culture (AID 720684)
How it was run: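 Measured in medium alone (MEM containing 10% FBS) following pintool addition of compound; emission at 590 nm with 540 nm excitation, referenced to Rose Bengal sodium.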

[6] = qHTS assay to test for compound auto fluorescence at 460 nm (blue) in HepG2 cell free culture (AID 720685)
How it was run: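 Compound (23 nL) or DMSO pinned into cell-free MEM with 10% FBS; blue fluorescence read at 405/460 nm excitation/emission, expressed as auto-fluorescence equivalency to triamterene.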

[7] = qHTS assay to test for compound auto fluorescence at 535 nm (green) in HepG2 cell free culture (AID 720686)
[8] = qHTS assay to test for compound auto fluorescence at 460 nm (blue) in HepG2 cells (AID 720687)
How it was run: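 Cells (2,000/well in MEM with 10% FBS) attached overnight at 37 C, then were exposed to compound or DMSO for 1 hr at 37 C, 5% CO2. Fluorescence read at Ex/Em 405/460 nm, expressed as triamterene-equivalent signal.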

[9] = target: Glucocorticoid receptor (Homo sapiens) (UniProt P04150); test: qHTS assay to identify small molecule agonists of the glucocorticoid receptor (GR) signaling pathway (AID 720691; active means well fitted activation curve with a large enough effect in the signal ratio in the repeat runs, not every such curve was filed as active; the % refers to the signal ratio)
How it was run: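 Fluorescence intensity from LiveBLAzer B/G FRET substrate (2 h, room temperature) reports beta-lactamase expression driven by the glucocorticoid response element in GR-bla HeLa cells after 18 h compound exposure at 37 C.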

[10] = target: Glucocorticoid receptor (Homo sapiens) (UniProt P04150); test: qHTS assay to identify small molecule antagonists of the glucocorticoid receptor (GR) signaling pathway (AID 720692; active means well fitted inhibition curve with a large enough effect in the signal ratio in the repeat runs, not every such curve was filed as active; the % refers to the signal ratio)
How it was run: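 HeLa GR-bla cells; cmpd + dex 5 nM final, 18 h 37 C; LiveBLAzer B/G FRET substrate 2 h RT; fluorescence intensity read. Antagonist mode, qHTS.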

[11] = qHTS assay to identify small molecule antagonists of the glucocorticoid receptor (GR) signaling pathway - cell viability counter screen (AID 720693); further: nearly all actives have a fitted effect of over 55% in size
[12] = qHTS assay for identifying genotoxic compounds that show differential cytotoxicity against isogenic chicken DT40 cell lines with known DNA damage response pathways - wild type cell line (AID 743012); further: nearly all actives have a fitted effect of over 60% in size
How it was run: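 Wild type DT40, 300 cells/well, ~0.5 h settle at 37 C/5% CO2; compounds in DMSO added by pintool; 40 h at 37 C/5% CO2; CellTiter-Glo, 30 min RT; luminescence.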

[13] = qHTS assay for identifying genotoxic compounds that show differential cytotoxicity against isogenic chicken DT40 cell lines with known DNA damage response pathways - Rev3 mutant cell line (AID 743014); further: nearly all actives have a fitted effect of over 55% in size
[14] = qHTS assay for identifying genotoxic compounds that show differential cytotoxicity against isogenic chicken DT40 cell lines with known DNA damage response pathways - Rad54/Ku70 mutant cell line (AID 743015); further: nearly all actives have a fitted effect of over 60% in size; further: potency means the concentration at half of the fitted maximal effect
[15] = qHTS assay to identify small molecule antagonists of the androgen receptor (AR) signaling pathway - cell viability counter screen (AID 743033; further: nearly all actives have a fitted effect of over 45% in size)
[16] = qHTS assay to identify small molecule antagonists of the androgen receptor (AR) signaling pathway using the MDA cell line - cell viability counter screen (AID 743041; further: nearly all actives have a fitted effect of over 45% in size)
How it was run: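 Viability counter screen run alongside the AR antagonist reporter: cells seeded 5 h before compound, R1881 added, 16 h incubation at 37C without CO2, fluorescent CellTiter-Fluor signal quantified.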

[17] = target: Androgen receptor (Homo sapiens) (UniProt P10275); test: qHTS assay to identify small molecule agonists of the androgen receptor (AR) signaling pathway using the MDA cell line (AID 743040; further: nearly all actives have a fitted effect of over 20% in size)
How it was run: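 Luminescence from ONE-Glo, read after 30 min at room temperature, reflects MMTV-driven luciferase in MDA-kb2 cells (AR- and GR-responsive). Treatment lasted 16 h at 37C, 0% CO2.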

[18] = target: Androgen receptor (Homo sapiens) (UniProt P10275); test: qHTS assay to identify small molecule antagonists of the androgen receptor (AR) signaling pathway using the MDA cell line (AID 743042; further: nearly all actives have a fitted effect of over 55% in size)
How it was run: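 MDA-kb2 cells (human breast carcinoma, stably carrying an MMTV-luciferase reporter responsive to AR and GR) were plated at 3,000 cells/well and preincubated 5 hr at 37C, then given compound plus R1881 agonist for 16 h. ONE-Glo luminescence was read.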

[19] = target: Androgen receptor (Homo sapiens) (UniProt P10275); test: qHTS assay to identify small molecule antagonists of the androgen receptor (AR) signaling pathway (AID 743035; active means well fitted inhibition curve with a large enough effect in the signal ratio in the repeat runs, not every such curve was filed as active; the % refers to the signal ratio)
How it was run: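 Fluorescence from a beta-lactamase FRET substrate (LiveBLAzer B/G, 2 h, room temperature) measured inhibition of R1881-stimulated signaling in GeneBLAzer AR-UAS-bla HEK293 cells exposed to compound for 16 h at 37C.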

[20] = target: Androgen receptor (Homo sapiens) (UniProt P10275); test: qHTS assay to identify small molecule agonists of the androgen receptor (AR) signaling pathway (AID 743036; active means well fitted activation curve with a large enough effect in the signal ratio in the repeat runs, with a control signal flat, not every such curve was filed as active; the % refers to the signal ratio)
How it was run: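 Activation was read as beta-lactamase FRET signal from LiveBLAzer B/G substrate, added for 2 h at room temperature. Before that, GeneBLAzer AR-UAS-bla GripTite (HEK293) cells had 16 h compound exposure at 37C.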
On the % scale 0 is the no-effect control and ±100 the full control effect.

Sequence of Androgen receptor (Homo sapiens) (P10275 whole entry, looked up): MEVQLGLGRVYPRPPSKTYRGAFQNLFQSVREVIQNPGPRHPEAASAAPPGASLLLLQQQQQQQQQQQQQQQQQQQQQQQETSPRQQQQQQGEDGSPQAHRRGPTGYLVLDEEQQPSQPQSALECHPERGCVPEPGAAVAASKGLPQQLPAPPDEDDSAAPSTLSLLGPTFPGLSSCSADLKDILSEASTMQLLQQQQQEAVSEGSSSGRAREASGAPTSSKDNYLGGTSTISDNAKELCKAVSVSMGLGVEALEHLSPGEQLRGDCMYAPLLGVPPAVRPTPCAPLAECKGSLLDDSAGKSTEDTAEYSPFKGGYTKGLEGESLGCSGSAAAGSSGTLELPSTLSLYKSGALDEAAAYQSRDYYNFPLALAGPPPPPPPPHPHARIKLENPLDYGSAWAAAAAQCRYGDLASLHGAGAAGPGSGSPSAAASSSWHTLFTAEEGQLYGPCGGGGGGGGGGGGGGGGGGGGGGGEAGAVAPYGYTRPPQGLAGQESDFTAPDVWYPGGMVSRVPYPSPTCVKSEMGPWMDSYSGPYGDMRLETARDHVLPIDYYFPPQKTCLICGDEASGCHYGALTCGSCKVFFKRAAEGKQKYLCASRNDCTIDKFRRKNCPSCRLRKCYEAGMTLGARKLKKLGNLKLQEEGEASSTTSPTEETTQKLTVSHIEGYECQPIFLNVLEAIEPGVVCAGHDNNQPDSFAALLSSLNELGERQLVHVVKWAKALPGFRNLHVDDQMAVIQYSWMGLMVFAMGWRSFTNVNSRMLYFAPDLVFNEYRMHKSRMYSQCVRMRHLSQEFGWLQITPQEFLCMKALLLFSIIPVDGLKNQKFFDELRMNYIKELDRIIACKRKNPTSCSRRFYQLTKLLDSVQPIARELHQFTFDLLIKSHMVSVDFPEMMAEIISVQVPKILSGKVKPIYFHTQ
Sequence of Glucocorticoid receptor (Homo sapiens) (P04150 whole entry, looked up): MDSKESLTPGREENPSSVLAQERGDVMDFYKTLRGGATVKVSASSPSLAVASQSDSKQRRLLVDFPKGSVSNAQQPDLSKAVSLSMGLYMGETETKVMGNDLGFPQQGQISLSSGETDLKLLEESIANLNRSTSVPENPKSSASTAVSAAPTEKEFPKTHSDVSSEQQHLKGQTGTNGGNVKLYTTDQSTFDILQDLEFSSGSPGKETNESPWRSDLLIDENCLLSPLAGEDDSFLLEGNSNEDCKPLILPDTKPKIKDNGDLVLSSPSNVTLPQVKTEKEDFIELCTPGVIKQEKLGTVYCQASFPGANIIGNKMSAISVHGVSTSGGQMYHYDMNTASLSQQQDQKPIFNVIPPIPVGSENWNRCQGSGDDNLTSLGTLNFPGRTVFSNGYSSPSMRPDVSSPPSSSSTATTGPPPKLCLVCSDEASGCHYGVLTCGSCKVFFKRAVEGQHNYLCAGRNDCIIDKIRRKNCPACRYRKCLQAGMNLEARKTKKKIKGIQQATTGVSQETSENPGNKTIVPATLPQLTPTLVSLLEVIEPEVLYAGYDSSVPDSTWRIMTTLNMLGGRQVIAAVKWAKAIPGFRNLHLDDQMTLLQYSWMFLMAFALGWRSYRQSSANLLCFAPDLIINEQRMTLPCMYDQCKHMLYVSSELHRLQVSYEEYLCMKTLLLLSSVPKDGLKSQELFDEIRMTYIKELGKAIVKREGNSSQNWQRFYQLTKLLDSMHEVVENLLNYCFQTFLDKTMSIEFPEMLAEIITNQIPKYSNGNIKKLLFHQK

CCCC(C)C1(CC)C(=O)N=C(S)NC1=O (configuration not stated)
inactive: outcome [1] | outcome [2] | outcome [3] | outcome [4] | outcome [5] | outcome [6] | outcome [7] | outcome [8] | Potency [9] | Potency [10] | Potency [11] | Potency [12] | Potency [13] | Potency [14] | Potency [15] | Potency [16]

[O-][Br+2]([O-])O
inactive: outcome [1] | outcome [2] | outcome [3] | outcome [4] | outcome [5] | outcome [6] | outcome [7] | outcome [8] | Potency [9] | Potency [10] | Potency [11] | Potency [12] | Potency [14] | Potency [15] | outcome [17] | Potency [18]

COc1cccc([C@@]2(O)CCCC[C@@H]2CN(C)C)c1
inactive: outcome [1] | outcome [2] | outcome [3] | outcome [4] | outcome [5] | outcome [6] | outcome [7] | outcome [8] | Potency [9] | Potency [10] | Potency [11] | Potency [12] | Potency [13] | Potency [14] | Potency [15] | Potency [19] | outcome [20] | outcome [17] | Potency [16] | Potency [18]

C=CC1(C)OC(=O)N(c2cc(Cl)cc(Cl)c2)C1=O (configuration not stated)
inactive: outcome [1] | outcome [2] | outcome [3] | outcome [4] | outcome [5] | outcome [6] | outcome [7] | outcome [8] | Potency [9] | Potency [10] | Potency [11] | Potency [12] | Potency [15] | Potency [16]
active: Potency [14] 61.1 µM

Cc1ccc2c(c1)C1CN(C)CCC1N2 (configuration not stated)
inactive: outcome [1] | outcome [2] | outcome [3] | outcome [4] | outcome [5] | outcome [6] | outcome [7] | outcome [8] | Potency [9] | Potency [10] | Potency [11] | Potency [12] | Potency [14] | Potency [15]

NCC1(CC(=O)O)CCCCC1
inactive: fluorescence, % of fluorescein [1] 0.112% [at 18.6 µM] | fluorescence, % of fluorescent control [2] 0.0173% [at 18.6 µM] | activity change [3] 0.0242% [at 18.6 µM] | fluorescence, % of fluorescent control [4] 0.0512% [at 18.6 µM] | fluorescence, % of Rose Bengal [5] 0.0064% [at 18.6 µM] | fluorescence, % of fluorescent control [6] 0.0583% [at 18.6 µM] | fluorescence, % of fluorescein control [7] -0.0096% [at 18.6 µM] | fluorescence, % of fluorescent control [8] 0.027% [at 18.6 µM] | Potency [9] | Potency [10] | Potency [11] | Potency [12] | Potency [13] | Potency [14] | Potency [16]

COc1cc(CCN)cc(OC)c1OC
inactive: outcome [1] | outcome [2] | outcome [3] | outcome [4] | outcome [5] | outcome [6] | outcome [7] | outcome [8] | Potency [9] | Potency [10] | Potency [11] | Potency [12] | Potency [13] | Potency [14] | Potency [15] | Potency [16]
